Source: PubChem BioAssay (Tox21)
Results filed as inconclusive are left out. Calls of active or inactive are those of the source. Calls follow the shape of the dose curve; as a rule, active = well fitted inhibition curve with a large enough effect in the repeat runs; inconclusive = weak or mixed curves; inactive = no such curve, though single readings can be large or run the other way.
% is scaled to controls: 0 for no effect and ±100 for the full control effect; potency is read from the fitted curve at half-maximal effect.

These compounds were tested against Cytochrome P450 3A4 (Homo sapiens) (UniProt P08684) (assay: Cytochrome P450 Family 3 Subfamily A Member 4 (CYP3A4) small molecule antagonists: luciferase reporter qHTS assay (AID 1671201; also: nearly all actives have a fitted effect of over 50% in size)). Conditions: P450-Glo CYP3A4 enzyme, luciferin luminescence, 1 h; series mostly up to 115 µM.
Chain of Cytochrome P450 3A4 (Homo sapiens) (P08684 whole entry, looked up): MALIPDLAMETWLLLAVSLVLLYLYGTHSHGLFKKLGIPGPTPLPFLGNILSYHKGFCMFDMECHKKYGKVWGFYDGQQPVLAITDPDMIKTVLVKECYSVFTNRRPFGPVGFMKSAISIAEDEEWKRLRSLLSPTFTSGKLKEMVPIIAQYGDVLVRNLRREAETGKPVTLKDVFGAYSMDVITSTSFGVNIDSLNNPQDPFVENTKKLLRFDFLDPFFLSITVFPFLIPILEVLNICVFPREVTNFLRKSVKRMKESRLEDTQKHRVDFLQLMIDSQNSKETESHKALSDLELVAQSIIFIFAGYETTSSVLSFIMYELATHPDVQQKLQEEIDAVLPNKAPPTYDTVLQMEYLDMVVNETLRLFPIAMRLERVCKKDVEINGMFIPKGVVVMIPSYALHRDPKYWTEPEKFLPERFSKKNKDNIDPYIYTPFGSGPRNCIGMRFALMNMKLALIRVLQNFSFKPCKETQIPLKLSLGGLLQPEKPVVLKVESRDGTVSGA
Procedure, shortened: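 P450-Glo CYP3A4 luminescent assay: compounds preincubated 10 min at room temperature with enzyme and proluciferin substrate, NADPH regeneration added, 1 h room-temperature reaction, stopped with luciferin detection reagent; luminescence read after 20 min. Ketoconazole positive control.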
In the case of `Cc1ccc2nc(-c3ccc(N)cc3)sc2c1S(=O)(=O)O`, the Potency was “inactive”.
In the case of `O[Si](c1ccccc1)(c1ccccc1)c1ccccc1`, the Potency was “inactive”.
With `CCCCCCCC/C=C\CCCCCCCC(=O)N(CCO)CCO` the Potency was 15.8 µM (active).
For `CC(C)c1ccc2sc3ccccc3c(=O)c2c1`, the Potency was “inactive”.
In the case of `O=C(O)C[C@H](O)C[C@H](O)/C=C/c1c(C2CC2)nc2ccccc2c1-c1ccc(F)cc1`, the activity change, negative = inhibition was -3.86% [at 23.6 µM] (inactive).
For `CC(C)(c1ccc(Oc2ccc(N)cc2)cc1)c1ccc(Oc2ccc(N)cc2)cc1`, the Potency was 2.52 µM (active).
In the case of `CCCCCCCCOC(=O)c1cc(O)c(O)c(O)c1`, the Potency was 35.6 µM (active).
For `CCCCNc1ccc(NCCCC)c2c1C(=O)c1ccccc1C2=O`, the activity change, negative = inhibition was 15.3% [at 23.6 µM] (inactive).
`CN1CCN(c2ccccc2/C=C2\SCCN(c3ccc(Cl)c(Cl)c3)C2=O)CC1` was tested, and the Potency was 3.99 µM (active).
`CCOC(=O)OC(=O)OCC` was tested, and the Potency was “inactive”.
For `C1=CCCC1`, the Potency was “inactive”.
